Inconclusive results are not listed. Unmarked numbers belong to inactive results. Active and inactive are the calls of the source. The call rests on the fitted dose curve; in most records, active means well fitted cell-killing curve with a large enough effect; inconclusive means small, poorly fitted or top-dose-only effect; inactive means flat fitted curve, though single readings scatter.

We go through 40 compounds from PubChem BioAssay (NCATS).
Potency means the concentration at half of the fitted maximal effect.

The nature of the assay: qHTS of pediatric cancer cell lines to identify multiple opportunities for drug repurposing: Primary screen for DAOY cells (AID 1347090). Further: nearly all actives have a fitted effect of over 55% in size. As to conditions: DAOY medulloblastoma viability, CellTiter-Glo luminescence, 48 h; series mostly up to 46 µM; activity change, negative = cytotoxic: at the top concentration. An excerpt:
Drug repurposing or repositioning has been offered as a strategy for drug development in oncology programs. This approach has special potential for childhood cancers and other rare or orphan diseases, where the expected return on new drug development has been a disincentive to pharmaceuticals.
In this project we exploit the poly-pharmacology of drugs to discover new indications via phenotypic screening of a panel of 19 well-characterized cell lines derived from solid tumors seen in children and adolescents. The goal is to identify approved drugs with previously unrecognized anticancer properties that has the potential to reveal new mechanisms and biological processes involved in carcinogenesis or drug resistance. We employed a titration-based paradigm (quantitative high-throughput screening or qHTS), where all compounds were tested at multiple concentrations for their effect on cell viability. Concentration-response curves (CRCs) were derived directly from the primary screen, and both potency and efficacy values were used to identify compounds with robust bioactivity profiles. We screened the NIH Chemical Genomics Center (NCGC) Pharmaceutical Collection (NPC) and Mechanism Interrogation Plate (MIPE) small molecule collections of approved and investigational compounds against these cell lines; and measured metabolically active cells after 48 hours of compound treatment as a proxy for cell viability.
Assay Submitter: Nathalia J. Martinez, National Center for Advancing Translational Sciences, National Institutes of Health, Rockville, MD, USA; email: natalia.martinez@nih.gov
[1] Shen, M et al. Quantitative high-throughput phenotypic screening of pediatric cancer cell lines identifies multiple opportunities for drug repurposing. Oncotarget 2017 Dec 19;9(4):4758-4772. PMID 29435139.
The cells were obtained from University of North Carolina (UNC), Pediatric Preclinical Testing Program (PPT), and Coriell Institute (CI).
qHTS cell viability assay:
Cells were assayed in growth media at a density of 500-1,000 cells/well. Five microliters of cells were dispensed into 1,536-well, white, solid-bottom, TC-treated plates (Greiner Bio One) using a multidrop dispenser and incubated at 37 degrees C, 5% CO2, under a humidified atmosphere for 5 hours. Twenty-three nanoliters of compounds and controls (neutral control DMSO or positive control bortezomib at final concentration of 2.3 µM) were subsequently transferred by Kalypsys pintool. For primary screens, the MIPE collection was tested at 11-point dilutions (final concentrations range from 0.78 nM to 46 µM) and the NPC collection at 8-point dilutions (final concentrations range from 0.59 nM to 46 µM). Compounds tested in follow-up screens were assayed at 11-point dilutions. Cells were incubated for 48 hours, followed by addition of 3 uL of CellTiter-Glo (Promega). After a 15 min incubation at room temperature, samples were analyzed for luminescence intensity using a ViewLux High-throughput CCD imager equipped with clear filters.
A general note: qHTS replaces the single test concentration by a dilution series.
As for `CN(CC=CC#CC(C)(C)C)Cc1cccc2ccccc12`, the “activity change, negative = cytotoxic” value was 1.65%.

For the compound `COc1nccc(-c2c(-c3ccc(F)cc3)ncn2C2CCC(O)CC2)n1` (stereo not given), the “activity change, negative = cytotoxic” value was -6.55%.

For the compound `COc1cc([C@@H]2c3cc4c(cc3[C@@H](O[C@@H]3O[C@@H]5CO[C@@H](C)O[C@@H]5[C@H](O)[C@@H]3O)[C@H]3COC(=O)[C@H]23)OCO4)cc(OC)c1O`, the Potency was 1.48 µM (active).

For `CN(C)CCN(C)C(=O)c1ccc(NC(=O)Nc2ccc(-c3nc(N4CCOCC4)c4ccn(CC(F)(F)F)c4n3)cc2)cc1`, the Potency was 1.48 µM (active).

Consider `NC[C@H]1O[C@H](O[C@@H]2[C@@H](O)[C@@H](O[C@H]3O[C@H](CO)[C@@H](O)[C@H](N)[C@@H]3O)[C@H](N)C[C@@H]2N)[C@H](O)[C@@H](O)[C@H]1O`, for which the “activity change, negative = cytotoxic” value is -4.94%.

For `Nc1ccc(-c2ccc3ncc4ccc(=O)n(-c5cccc(C(F)(F)F)c5)c4c3c2)cn1`, the Potency was 0.0074 µM (active).

For the compound `C[C@]12C=CC(=O)C=C1CC[C@@H]1[C@@H]2[C@@H](O)C[C@@]2(C)[C@@H]1CC[C@]2(O)C(=O)CO`, the “activity change, negative = cytotoxic” value was -5.68%.

As for `Cc1c(-c2cccc3c(CCCOc4cccc5ccccc45)c(C(=O)O)n(Cc4cccnc4)c23)c(COc2ccc(N3CCN([S+](=O)([O-])N(C)C)CC3)cc2)nn1C`, the Potency is 23.5 µM (active).

On to `NC(=O)c1noc([C@H](CCCC2CCCCC2)CC(=O)NO)n1`, for which the Potency was 14.8 µM (active).

Turning to `Cc1nc(NC(=O)N2CCC[C@@H]2C(N)=O)sc1-c1csc(C(C)(C)C)n1`, the Potency was 14.8 µM (active).

`C[C@H]1COC2=C1C(=O)C(=O)c1c2ccc2c1CCCC2(C)C`: the “activity change, negative = cytotoxic” value is -1.72%.

On to `CN[C@@H](C)[C@H]1[C@H](O)C[C@@]2(C)[C@@H]3CC[C@H]4C(C)(C)[C@@H](NC)CC[C@@]45C[C@@]35CC[C@]12C`, for which the “activity change, negative = cytotoxic” value is 7.77%.

With `CN(C)c1nc(Cc2ccc(NC(=O)c3ccc(C(F)(F)F)cc3)cc2)nc(N(C)C)c1CC(=O)O`, the “activity change, negative = cytotoxic” value was 2.84%.

As to `CC1=C(C(=O)Nc2cc3cn[nH]c3cc2F)C(c2ccc(C(F)(F)F)cc2)CC(=O)N1` (stereo not given), the “activity change, negative = cytotoxic” value was -2.09%.

With `CCOC(=O)N1CCN([N+]([O-])=NOc2cc(ON=[N+]([O-])N3CCN(C(=O)OCC)CC3)c([N+](=O)[O-])cc2[N+](=O)[O-])CC1`, the “activity change, negative = cytotoxic” value was -0.58%.

As to `O=C(c1ccc(F)c(F)c1Nc1ccc(I)cc1F)N1CC(O)([C@H]2CCCCN2)C1`, the Potency is 18.7 µM (active).

`CC(=O)O[C@]1(C(C)=O)CC[C@H]2[C@@H]3C=C(Cl)C4=CC(=O)[C@@H]5C[C@H]5[C@]4(C)[C@@H]3CC[C@@]21C`: the Potency was 18.7 µM (active).

`NC1(C(=O)N[C@@H](CCO)c2ccc(Cl)cc2)CCN(c2ncnc3[nH]ccc23)CC1`: the Potency is 14.8 µM (active).

For the compound `CN(C)CCOc1ccc(C(=C(CCCl)c2ccccc2)c2ccccc2)cc1`, the “activity change, negative = cytotoxic” value was -16%.

Regarding `CN1CCN2c3ncccc3Cc3ccccc3C2C1` (stereo not given), the “activity change, negative = cytotoxic” value is 1.04%.

Regarding `Cc1ccc2c(c1)c1c(n2CCc2ccc(C)nc2)CCN(C)C1`, the “activity change, negative = cytotoxic” value is 4.11%.

On to `CNc1nc(Nc2ccc(C(=O)N3CCOCC3)cc2OC)ncc1Cl`, for which the “activity change, negative = cytotoxic” value was -10.5%.

`COc1cc(CNC(=O)CCCCC=CC(C)C)ccc1O`: the “activity change, negative = cytotoxic” value was -12.4%.

Turning to `COc1ccc(CCN(C)CCCOc2ccc(S(=O)(=O)c3[nH]c4ccccc4c3C(C)C)cc2)cc1OC`, the “activity change, negative = cytotoxic” value was -4.96%.

For the compound `CN[C@H]1[C@@H](O[C@@H]2[C@H](O[C@@H]3[C@@H](O)[C@@H](O)[C@@H](N=C(N)N)[C@@H](O)[C@@H]3N=C(N)N)O[C@H](C)[C@@]2(O)C=O)O[C@@H](CO)[C@@H](O)[C@H]1O`, the activity change, negative = cytotoxic was 1.78% [at 9.22 µM].

Regarding `COc1ccc(C=CC(=O)Nc2ccccc2C(=O)O)cc1OC`, the “activity change, negative = cytotoxic” value was -11.6%.

Turning to `CCOC(=O)[C@@H](N)CCC(=O)N[C@@H](CSCc1ccccc1)C(=O)N[C@@H](C(=O)OCC)c1ccccc1`, the “activity change, negative = cytotoxic” value is -4.65%.

Turning to `CN1C(=O)C[C@H](C(=O)N[C@@H](Cc2cnc[nH]2)C(=O)N2CCC[C@@H]2C(N)=O)NC1=O`, the “activity change, negative = cytotoxic” value is -2.88%.

For `CCC(C)SSc1ncc[nH]1` (stereo not given), the Potency is 18.7 µM (active).

As for `CN(C)CC[C@H](CSc1ccccc1)Nc1ccc(S(=O)(=O)NC(=O)c2ccc(N3CCN(Cc4ccccc4-c4ccc(Cl)cc4)CC3)cc2)cc1[N+](=O)[O-]`, the Potency is 18.7 µM (active).

Turning to `CCC=CC[C@H]1C(=O)CC[C@@H]1CC(=O)OC`, the “activity change, negative = cytotoxic” value is -5.35%.

For the compound `Cc1ccccc1C(C(=O)NC1CCCCC1)N(C(=O)CNc1ccc(C#N)cc1)c1cccc(F)c1` (stereo not given), the “activity change, negative = cytotoxic” value was -1.95%.

As for `O=C(CC12CC3CC(CC(C3)C1)C2)Nc1cccc2nc(NCCNCCO)ccc12`, the Potency is 9.35 µM (active).

As for `CN1C(=O)C(Cc2c[nH]c3ccccc23)NC1=S` (stereo not given), the “activity change, negative = cytotoxic” value is -1.96%.

Turning to `COc1cc(Nc2nc3ccccc3nc2NS(=O)(=O)c2ccc(NC(=O)c3ccc(C)c(OC)c3)cc2)cc(OC)c1`, the Potency is 23.5 µM (active).

Consider `COc1ccc(-c2nc3ccc(C4=NNC(=O)CC4C)cc3[nH]2)cc1` (stereo not given), for which the Potency was 21.1 µM (active).

Take `N#Cc1c(N(CC(=O)O)CC(=O)O)sc(C(=O)O)c1CC(=O)O`: the “activity change, negative = cytotoxic” value is -10.4%.

Regarding `CCCCCCOC(=O)N=C(N)c1ccc(NCc2nc3cc(C(=O)N(CCC(=O)OCC)c4ccccn4)ccc3n2C)cc1`, the “activity change, negative = cytotoxic” value was -9.43%.

On to `COc1cc(C=CC(=O)O)ccc1O`, for which the “activity change, negative = cytotoxic” value is -0.0019%.

As for `CC1C(=O)OC2C(O)C34C5CC(C(C)(C)C)C36C(OC(=O)C6O)OC4(C(=O)O5)C12O` (stereo not given), the “activity change, negative = cytotoxic” value is -7.41%.
